Results filed as inconclusive are left out. Where a call stands in place of a potency, no number is given. Unmarked numbers belong to inactive results. Calls of active or inactive are those of the source. Unless noted, the call rests on the fitted dose curve.
Columns and labels:
[1] = qHTS for Inhibitors of the Functional Ribonucleoprotein Complex (vRNP) of Lassa (LASV) Arenavirus: LASV Primary Screen - GLuc reporter signal (AID 1347082; calls by dose curve; tested in HEK293 reporter line; further: nearly all actives have a fitted effect of over 60% in size; further: potency means the concentration at half of the fitted maximal effect)
[2] = qHTS for Inhibitors of the Functional Ribonucleoprotein Complex (vRNP) of Lassa (LASV) Arenavirus: Viability assay - alamar blue signal for LASV Primary Screen (AID 1347083; calls by dose curve; tested in HEK293 reporter line; further: nearly all actives have a fitted effect of over 80% in size; further: potency means the concentration at half of the fitted maximal effect)
[3] = qHTS for Inhibitors of the Functional Ribonucleoprotein Complex (vRNP) of Lymphocytic Choriomeningitis Arenaviruses (LCMV): Viability assay - alamar blue signal for LCMV Primary Screen (AID 1347085; calls by dose curve; tested in HEK293 reporter line; further: nearly all actives have a fitted effect of over 80% in size; further: potency means the concentration at half of the fitted maximal effect)
[4] = target: Nucleoprotein (Lymphocytic choriomeningitis virus (strain Armstrong)) (UniProt P09992); test: qHTS for Inhibitors of the Functional Ribonucleoprotein Complex (vRNP) of Lymphocytic Choriomeningitis Arenaviruses (LCMV): LCMV Primary Screen - GLuc reporter signal (AID 1347086); further: series mostly up to about 57 µM; nearly all actives have a fitted effect of over 70% in size
Chain of Nucleoprotein (Lymphocytic choriomeningitis virus (strain Armstrong)) (P09992 whole entry, looked up): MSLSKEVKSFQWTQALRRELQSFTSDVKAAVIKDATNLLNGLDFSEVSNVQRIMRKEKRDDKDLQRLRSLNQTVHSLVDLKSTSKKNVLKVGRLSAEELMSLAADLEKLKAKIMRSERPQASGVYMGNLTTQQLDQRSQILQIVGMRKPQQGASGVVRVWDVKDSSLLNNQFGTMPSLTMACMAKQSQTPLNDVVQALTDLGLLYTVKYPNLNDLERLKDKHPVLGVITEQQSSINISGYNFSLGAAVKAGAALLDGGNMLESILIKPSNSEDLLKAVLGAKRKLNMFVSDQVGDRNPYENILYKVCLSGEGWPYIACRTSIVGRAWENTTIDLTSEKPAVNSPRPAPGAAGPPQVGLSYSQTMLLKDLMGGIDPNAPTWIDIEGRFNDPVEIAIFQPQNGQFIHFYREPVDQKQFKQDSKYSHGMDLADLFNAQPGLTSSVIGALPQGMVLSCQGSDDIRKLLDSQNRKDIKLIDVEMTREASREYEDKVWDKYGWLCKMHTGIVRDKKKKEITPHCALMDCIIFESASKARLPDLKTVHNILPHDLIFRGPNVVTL

CN[C@@H]1CN(c2ccc3c(=O)c(C(=O)O)cn(-c4nccs4)c3n2)C[C@@H]1OC
Potency [1]: inactive
Potency [2]: 10.6 µM (active)
Potency [3]: 15 µM (active)

CCC12CCCN3CCC4(C(=C(C(=O)OC)C1)Nc1ccccc14)C32 (stereo not drawn)
Potency [1]: inactive
Potency [2]: inactive
Potency [3]: inactive

COc1cccc2c1C(=O)c1c(O)c3c(c(O)c1C2=O)C[C@@](O)(C(=O)CO)C[C@H]3O[C@H]1C[C@H](N)[C@H](O)[C@H](C)O1
Potency [1]: 13.7 µM (active)
Potency [2]: 1.09 µM (active)
Potency [3]: 0.863 µM (active)

COc1ccc2c(c1)C(=O)CC(c1ccc(OC)c(OC)c1)O2 (stereo not drawn)
Potency [1]: inactive
Potency [2]: inactive
Potency [3]: inactive
Potency [4]: inactive

COC(=O)c1ccc2c(c1)C(NC(C)=O)CCc1cc(OC)c(OC)c(OC)c1-2 (stereo not drawn)
Potency [1]: inactive
Potency [2]: inactive

CC(=O)OC1CCC2(C)C(COc3ccc4ccc(=O)oc4c3)C(C)(O)CCC2C1(C)C (stereo not drawn)
Potency [1]: inactive
Potency [2]: inactive
Potency [3]: inactive

C[C@@H]1C2C[C@@]34COC(=O)C3=CC=C[C@H]4[C@@]13C[C@H](c1ccoc1)O[C@@H]3O2
Potency [1]: inactive
Potency [2]: inactive
Potency [3]: inactive
Potency [4]: inactive

CCCCCc1cccc(=O)o1
Potency [1]: inactive
Potency [2]: inactive
Potency [3]: inactive
Potency [4]: inactive

CCCCCCCCCCCCCCCCC
Potency [1]: inactive
Potency [2]: inactive
Potency [3]: inactive
Potency [4]: inactive

CC(C)=CCC[C@](C)(O[C@@H]1O[C@H](CO[C@@H]2OC[C@H](O[C@@H]3OC[C@@H](O)[C@H](O)[C@H]3O)[C@H](O)[C@H]2O)[C@@H](O)[C@H](O)[C@H]1O)C1CC[C@]2(C)C1[C@H](O)CC1[C@@]3(C)CC[C@H](O)C(C)(C)C3[C@@H](O)C[C@]12C (stereo partly drawn)
Potency [1]: inactive
Potency [2]: inactive
Potency [3]: inactive
Potency [4]: inactive

Nc1ncnc2c1ncn2[C@H]1O[C@H](CO)[C@@H](O)[C@@H]1O
Potency [1]: inactive
Potency [2]: inactive
Potency [3]: inactive
Potency [4]: inactive

CCC(C)SSC(C)CC (stereo not drawn)
Potency [1]: inactive
Potency [2]: inactive
Potency [3]: inactive
Potency [4]: inactive

CCCC(=O)OCCC(C)CCC=C(C)C (stereo not drawn)
Potency [1]: inactive
Potency [2]: inactive
Potency [3]: inactive
Potency [4]: inactive

CC(C)=C[C@H]1C[C@H](C)[C@H]2CC[C@H](C)c3c(O[C@@H]4OC[C@@H](O)[C@H](O)C4O)c(O)c(C)c1c32 (stereo partly drawn)
Potency [1]: inactive
Potency [2]: inactive
Potency [3]: inactive
Potency [4]: inactive

CC12C=CC(=O)C=C1CCC1C2CCC2(C)C(C(=O)CO)CCC12 (stereo not drawn)
Potency [1]: inactive
Potency [2]: inactive
Potency [3]: inactive
Potency [4]: inactive

O=C[C@H](O)[C@@H](O)[C@H](O[C@H]1O[C@H](CO)[C@@H](O[C@H]2O[C@H](CO)[C@@H](O)[C@H](O)[C@H]2O)[C@H](O)[C@H]1O)[C@H](O)CO
Potency [1]: inactive
Potency [2]: inactive
Potency [3]: inactive
Potency [4]: inactive

C[C@@H]1[C@H](C)CC[C@]2(C(=O)O)CC[C@]3(C)C(=CC[C@@H]4[C@@]5(C)C[C@@H](O)[C@H](O)[C@@](C)(CO)[C@H]5CC[C@]43C)[C@@H]12
Potency [1]: inactive
Potency [2]: inactive
Potency [3]: inactive
Potency [4]: inactive

CCOC(=O)c1cc(=O)[nH]c2ccccc12
Potency [1]: inactive
Potency [2]: inactive
Potency [3]: inactive
Potency [4]: inactive

Cn1cc(C=C2C(=O)Nc3cccnc32)c2ccccc21
Potency [1]: inactive
Potency [2]: inactive
Potency [3]: inactive
Potency [4]: inactive

COC1=CC(=O)[C@@]2([C@@H]1O)[C@@H](Cl)C[C@]13C(OC)=C(OC)C(=O)C[C@]21CCN3C
Potency [1]: inactive
Potency [2]: inactive
Potency [3]: inactive
Potency [4]: inactive

C[C@]12CCC3=C4CCC(=O)C=C4CC[C@@H]3[C@H]1CC[C@@]2(O)CC#N
Potency [1]: inactive
Potency [2]: inactive
Potency [3]: inactive
Potency [4]: inactive

COc1c2c(cc(O)c1C(C)=O)OC(C)(C)C=C2
Potency [1]: inactive
Potency [2]: inactive
Potency [3]: inactive
Potency [4]: inactive

CC(C)=CCC1=C(O)[C@](O)(CC=C(C)C)C(=O)C(C(=O)CC(C)C)=C1O
Potency [1]: inactive
Potency [2]: inactive
Potency [3]: inactive
Potency [4]: inactive

Cc1c[nH]c(C=C2C(=O)Nc3ccccc32)c1CCC(=O)O
Potency [1]: inactive
Potency [2]: inactive
Potency [3]: inactive
Potency [4]: inactive

C[C@H]1CC[C@@H]2[C@@H](C)[C@H]3C(C[C@H]4C5CC[C@H]6C[C@@H](O)CC[C@]6(C)C5CC[C@]34C)N2C1 (stereo partly drawn)
Potency [1]: inactive
Potency [2]: inactive
Potency [3]: inactive
Potency [4]: inactive

C/C=C(\C)C(=O)OC(C)(C)[C@H]1Cc2cc3ccc(=O)oc3cc2O1
Potency [1]: inactive
Potency [2]: inactive
Potency [3]: inactive
Potency [4]: inactive

COC1=C(OC)[C@]23CCc4ccc(OC)c(OC)c4[C@]2(CCN3C)CC1=O
Potency [1]: inactive
Potency [2]: inactive
Potency [3]: inactive
Potency [4]: inactive

CN1C(=O)[C@@H]2C[C@@]3([C@@]45C[C@H]6C(=O)N(C)[C@@H](Cc7ccccc7)C(=O)N6[C@@H]4Nc4ccccc45)c4ccccc4N[C@H]3N2C(=O)[C@@H]1Cc1ccccc1
Potency [1]: inactive
Potency [2]: inactive
Potency [3]: inactive
Potency [4]: inactive

CC(=O)O[C@H]1C2[C@@H](OC(=O)Cc3ccccc3)[C@@H](C)C[C@]2(OC(C)=O)C(=O)/C(C)=C/[C@@H]2[C@H](CC[C@@]13CO3)C2(C)C (stereo partly drawn)
Potency [1]: inactive
Potency [2]: inactive
Potency [3]: inactive
Potency [4]: inactive

Cn1c2c(c(=O)c3ccccc31)C[C@@H](O)C(C)(C)O2
Potency [1]: inactive
Potency [2]: inactive
Potency [3]: inactive
Potency [4]: inactive

CC(C=O)Cc1ccc(C(C)C)cc1 (stereo not drawn)
Potency [1]: inactive
Potency [2]: inactive
Potency [3]: inactive
Potency [4]: inactive
